Bioassay records as filed in PubChem.
Giardia FBPA inh = inhibitors of Giardia lamblia fructose-1,6-bisphosphate aldolase | A8B2U2 | purified Giardia FBPA | Potency, µM (highest dose often 59.6 µM), for inactives: at the top dose activity, negative = inhibition, actives largely listed as inhibitors | 290,000 compounds, 0.71% hits | AID 2451; further: potency means the concentration at half of the fitted maximal effect; on the % scale 0 is the no-effect control and ±100 the full control effect; nearly all actives have a fitted effect of over 55% in size
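Giardia FBPA (40 nM reagent) was preincubated 10 min at RT with compound (up to 57.5 uM final), then substrate plus GAPDH/TPI/NAD/arsenate coupling system with diaphorase/resazurin was added; resorufin fluorescence (525/598 nm) was read after 20 min.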
Shiga toxin inh = Shiga toxin inhibition; AID 2315; Vero cells, Shiga toxin protein synthesis inhibition reporter; inhibition, % at 38.7 µM; 290,000 compounds, 9.2% hits; in the data active means inhibition mostly above about 28%, no sharp cut-off; inactive means mostly below about 43%; further: 0% is about no effect
Cycloheximide cs = counter-screen hit for Shiga toxin inhibitors, cycloheximide. cell reporter, cycloheximide protein synthesis inhibition counterscreen. max response, %. 300,000 compounds, 12% hits; in the data active means max response mostly above about 13%, no sharp cut-off; inactive means mostly below about 14%; further: read at 38.3 µM for the half of the compounds with a filed dose; 0% is about no effect
TbPYK inhibitor = blocks Trypanosoma brucei pyruvate kinase; TbPYK enzyme, Kinase-Glo Plus ATP luminescence, 45 min; 410,000 compounds, 0.12% hits; Potency, µM (series often up to 76.8 µM), without a hit: at the top dose activity, negative = inhibition, hits mostly inhibitors; further: potency means the concentration at half of the fitted maximal effect; on the % scale 0 is the no-effect control and ±100 the full control effect; nearly all actives have a fitted effect of over 50% in size
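Luminescent Kinase-Glo Plus end-point after 45 min room-temperature reaction of T. brucei pyruvate kinase started with 130 uM ADP (final). Buffer TEA 50 mM pH 7.2 with KCl, MgCl2, BSA, Tween-20; titration-based qHTS with fitted concentration-effect curves.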
LmPK inhibitor = LmPK (Leishmania mexicana) enzyme inhibition | purified LmPK, Kinase-Glo ATP luminescence, 1 h | Potency, µM (doses to about 57.5 µM), without a hit: at the highest dose activity change, negative = inhibition, most hits filed as inhibitors | Q27686 | AID 1721 | 290,000 compounds, 0.37% hits; further: potency means the concentration at half of the fitted maximal effect; on the % scale 0 is the no-effect control and ±100 the full control effect
Target sequence (Q27686 whole entry, looked up): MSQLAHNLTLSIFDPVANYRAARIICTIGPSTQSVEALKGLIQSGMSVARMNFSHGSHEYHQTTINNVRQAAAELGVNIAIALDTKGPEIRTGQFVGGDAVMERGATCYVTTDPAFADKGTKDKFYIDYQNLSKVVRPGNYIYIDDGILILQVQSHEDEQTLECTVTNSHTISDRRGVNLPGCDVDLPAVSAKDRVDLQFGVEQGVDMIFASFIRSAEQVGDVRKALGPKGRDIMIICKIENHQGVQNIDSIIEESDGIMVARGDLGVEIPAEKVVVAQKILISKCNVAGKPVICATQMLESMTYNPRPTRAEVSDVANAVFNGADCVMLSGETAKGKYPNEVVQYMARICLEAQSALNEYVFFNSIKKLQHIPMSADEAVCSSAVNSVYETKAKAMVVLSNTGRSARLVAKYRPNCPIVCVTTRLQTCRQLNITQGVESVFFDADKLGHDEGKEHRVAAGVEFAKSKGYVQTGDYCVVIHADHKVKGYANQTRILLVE
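Kinase-Glo luminescence read after 1 h RT reaction of 0.1 nM LmPK with 0.5 mM PEP and 0.1 mM ADP. Activity scaled between uninhibited and enzyme-free controls.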
Sm TGR block = blocks Schistosoma mansoni thioredoxin glutathione reductase; AID 485364; purified TGR, DTNB reduction, TNB absorbance 405 nm; Potency, µM (top dose mostly 114 µM), inactives show top-dose activity change, negative = inhibition, actives largely listed as inhibitors; Q962Y6; 360,000 compounds, 3% hits; further: potency means the concentration at half of the fitted maximal effect; on the % scale 0 is the no-effect control and ±100 the full control effect; nearly all actives have a fitted effect of over 60% in size
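Kinetic colorimetric format: TGR-catalysed, NADPH-driven DTNB reduction monitored via TNB absorbance. Enzyme dispensed at 20 nM; compound exposure 15 min at room temperature before reaction start.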
* hit, by the source's call; ? = inconclusive; . = no result given; [ ] = another dose, or the depositor's remark. This is one part of a sample in which hits are shown more often than they occur. Unless noted, the call rests on the fitted dose curve; in most records, active means well fitted curve in the direction sought with a large enough effect; inconclusive means small, poorly fitted or top-dose-only effect, or another doubt; inactive means no such curve, though single readings can be large; an effect the other way counts as inactive or inconclusive.

SMILES	Giardia FBPA inh	Shiga toxin inh	Cycloheximide cs	TbPYK inhibitor	LmPK inhibitor	Sm TGR block
O=C(COc1ccc2c(c1)CCC2)NCc1ccccc1	-2%	15	15	1%	4%	-8%
O=S(=O)(CCc1nc2ccccc2s1)c1ccc2ccccc2c1	-6%	118*	32*	0%	4%	-5%
Cc1c(Cl)c(C(F)F)nn1CC(=O)NC1C(=O)N2C(C(=O)O)=C(CSc3nnnn3C)CSC12 (configuration not stated)	-20%	12	-6	-7%	9%	4µM*
Oc1ccccc1-c1nnc(-c2ccc(C(F)(F)F)cc2)o1	-1%	20	35*	-5%	-3%	1%
Oc1c(C(c2ccccc2F)N2CCC3(CC2)OCCO3)sc2nc(-c3ccco3)nn12 (configuration not stated)	.	.	.	4%	.	15%
Nc1n[nH]c(N)c1N=Nc1ccccc1F	7%	24	17*	-1%	-4%	5%
Cc1ccc(S(=O)(=O)Nc2cccc3ccc[n+](C)c23)cc1	-27%	-5	-2	.	.	.
COc1ccc(N2CCN(C(=O)COC(=O)Cc3c(F)cccc3Cl)CC2)cc1	.	.	.	4%	.	-4%
CCOc1ccc(CN(C)CC(=O)NCc2ccccc2)cc1	6%	-7	3	3%	2%	2%
COc1ccc2nc(SCC(=O)Nc3ccc4[nH]c(=O)[nH]c4c3)[nH]c2c1	.	.	.	2%	.	-1%
Cc1cc(C(=O)COC(=O)c2ccc[nH]c2=O)c(C)n1C	6%	17	9	2%	0%	1%
COc1ccc(C(=O)OCC(=O)NC2CCCC2)c(OC)c1	9%	31	17*	2%	3%	16%
O=C(NCc1ccc(F)cc1)Nc1cccc(Cl)c1	-11%	62*	28*	-5%	-2%	-7%
COc1ccc(OC)c(N2Cc3ccccc3C2)c1	?	3	-1	-8%	3%	?
COC(=O)c1sccc1S(=O)(=O)N1CCN(c2cccc(C)c2)C(C)C1 (configuration not stated)	.	.	.	0%	.	-2%
CC(C)(C)c1ccc(-c2nc(S(=O)(=O)c3ccccc3)c(N3CCOCC3)o2)cc1	.	.	.	11%	.	5%
CCC1CCC(C(=O)NC(C(=O)Nc2cccc(OC)c2)C(C)C)CC1 (configuration not stated)	.	.	.	-1%	.	7%
Cc1ccc(NC(=O)Cn2ccn(Cc3ccc(Cl)cc3)c(=O)c2=O)cc1C	.	.	.	-4%	.	3%
CN(C)c1ccc(/C=N/NC(=O)C(O)(c2ccccc2)c2ccccc2)o1	-29%	-8	1	?	2%	10µM*
Cc1ccc(CCC(=O)NCc2ccccc2)o1	-2%	-8	18	-5%	0%	35µM*
CC(=O)Nc1ccc(/C=C/c2nc3ccccc3[nH]c2=O)cc1	-27%	59	9	0%	-5%	-13%
COc1ccccc1-c1nnc(-c2ccc(N3CCOCC3)cc2)o1	-1%	62*	35*	-15%	-4%	-21%
COC(=O)c1sccc1NC(=O)NC1CCCCC1	-7%	31	47*	2%	-13%	7%
O=C(COC(=O)c1cc(=O)c2ccccc2o1)Nc1ccccc1F	.	.	.	0%	.	.
COc1ccccc1NC(=O)CN1CCN(C(=O)C2CCCO2)CC1 (configuration not stated)	7%	-5	-2	4%	2%	-3%
SMILES	Giardia FBPA inh	Shiga toxin inh	Cycloheximide cs	TbPYK inhibitor	LmPK inhibitor	Sm TGR block
N#CC(C#N)=c1ccc2c(c1)NC1(CCCCC1)N=2	?	65*	37*	?	14µM*	-23%
c1ccc(-c2nnc(-c3ccccc3)o2)cc1	2%	85*	31*	3%	?	1%
Cc1cc(F)ccc1NCC(=O)Nc1ccccc1Br	?	116*	26*	-8%	2%	-18%
Clc1ccc(C2=Nc3cc(Cl)ccc3OC2)cc1	0%	60*	27*	0%	-16%	-4%
O=C(NCc1cccs1)c1ccc(Cl)s1	0%	-6	12	1%	-1%	-20%
O=C(COC(=O)COc1ccccc1[N+](=O)[O-])Nc1cccc(Br)c1	-8%	-6	15*	1%	-1%	0%
COc1ccc(C2NC(=O)NC(O)(C(F)(F)F)C2C(=O)c2ccc(F)cc2)cc1 (configuration not stated)	5%	-2	-2	-9%	-1%	45µM*
COc1ccc(N(CC(=O)NCCc2ccccc2)S(=O)(=O)c2ccc(OC)c(OC)c2)cc1	.	.	.	1%	.	0%
Cc1ccc(-n2ncc(Br)c(Br)c2=O)cc1	6%	-23	-9	-1%	-5%	6.3µM*
CO/N=C/c1ccc(Sc2ccccc2)c([N+](=O)[O-])c1	5%	-6	2	-1%	1%	1%
O=C1C2C(c3ccccc3)CC=CC2C(c2ccc(C(F)(F)F)cc2)N1Cc1ccccc1 (configuration not stated)	-10%	-4	1	.	.	.
COc1cc2c(cc1O)CCC1C2CC[C@]2(C)[C@@H](O)CC[C@@H]12 (some centres not stated)	1%	.	.	.	.	.
N#Cc1c(NC(=S)NC(=O)C2CCCC2)sc2c1CCCCC2	-25%	27*	23*	-5%	3%	-9%
CC1(C)CNC(=O)c2sc(N3CCCCC3)nc2C1	-1%	56	23*	-1%	-2%	0%
O=C(Nc1ccc(C(=O)N2CCCCC2)cc1)c1ccccc1Br	.	.	.	2%	.	.
CCc1cc2c(=O)[nH]c(N3CCOCC3)nc2s1	9%	34*	22*	1%	-5%	-11%
O=C(CCN1C(=O)c2ccccc2C1=O)Nc1nc2ccccc2s1	4%	-38	19*	4%	0%	4%
Oc1cc2c(cc1O)[C@H]1c3ccc(O)c(O)c3OC[C@@]1(O)C2	?	.	.	5.6µM*	.	2.2µM*
COc1cc(OC)c(NC(=O)c2ccc3nc(C(C)C)oc3c2)cc1Cl	.	.	.	6%	.	1%
COc1ccc(Oc2ccc(-c3ccn[nH]3)cc2)cc1	2%	77*	32*	0%	4%	7%
O=c1cc(-c2ccccc2Cl)oc2cc(O)cc(O)c12	0%	94*	46*	3%	1%	-3%
COc1ccc(/C=C/C(=O)OC(C)C(=O)c2ccccc2)cc1OC (configuration not stated)	.	.	.	3%	.	-1%
C#CCCCO/N=C1/C[C@@H](O)[C@@H](O)[C@@H]2[C@@H]3C(=O)N(C4CCCCC4)C(=O)[C@H]3CC[C@H]12	-1%[12.9 µM]	.	.	.	.	.
CCN(CC)c1ccc(C2Nc3cccc4cccc(c34)N2)c(O)c1	?	51*	27*	-9%	0%	22µM*
Cc1ccsc1/C=N/Nc1ccc(C(=O)O)cc1	-7%	4	-3	-15%	1%	-13%
NS(=O)(=O)c1ccc(CCNC(=O)c2ccc(Br)s2)cc1	-5%	-12	-1	3%	8%	7%
